LYP inh 2 – PTPN22 phosphatase inhibitors, primary screen, biochemical, DiFMUP fluorescence, 2 µM | Tyrosine-protein phosphatase non-receptor type 22 (Homo sapiens), Q9Y2R2 | recombinant LYP catalytic domain | inhibition, % at 2 µM | hit rate 0.21% among 96,000 | AID 640, 2007;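 active means inhibition at 2 µM at or above a set limit, the screen mean plus 3 SD, cut at about 24% in these data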
Target sequence (Q9Y2R2 whole entry, looked up, the tested form may be a part): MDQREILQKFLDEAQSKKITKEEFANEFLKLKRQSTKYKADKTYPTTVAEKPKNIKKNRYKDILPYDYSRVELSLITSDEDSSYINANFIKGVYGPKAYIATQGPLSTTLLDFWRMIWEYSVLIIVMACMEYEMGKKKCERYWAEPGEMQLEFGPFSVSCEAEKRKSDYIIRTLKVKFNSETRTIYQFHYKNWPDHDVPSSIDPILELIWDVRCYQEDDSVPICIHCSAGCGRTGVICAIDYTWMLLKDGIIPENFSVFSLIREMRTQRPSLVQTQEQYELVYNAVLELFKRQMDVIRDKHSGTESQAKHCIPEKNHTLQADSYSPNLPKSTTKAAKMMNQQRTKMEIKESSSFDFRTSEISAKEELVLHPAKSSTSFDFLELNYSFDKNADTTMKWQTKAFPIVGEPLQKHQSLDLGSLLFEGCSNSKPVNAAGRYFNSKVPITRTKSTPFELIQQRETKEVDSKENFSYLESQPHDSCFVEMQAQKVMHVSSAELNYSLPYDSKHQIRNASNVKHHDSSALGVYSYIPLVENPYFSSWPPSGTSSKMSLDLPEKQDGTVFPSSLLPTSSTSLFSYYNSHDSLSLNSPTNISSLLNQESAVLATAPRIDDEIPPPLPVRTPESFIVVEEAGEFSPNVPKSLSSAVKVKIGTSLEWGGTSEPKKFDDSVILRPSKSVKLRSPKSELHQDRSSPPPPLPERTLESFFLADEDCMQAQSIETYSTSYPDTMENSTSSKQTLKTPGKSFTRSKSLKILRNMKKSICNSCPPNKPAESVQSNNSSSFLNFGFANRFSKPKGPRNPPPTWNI
MT1-MMP txn act – MT1-MMP promoter reporter activation – cell-based, luciferase luminescence, primary screen; HT1080 MT1-MMP promoter luciferase reporter, overnight; stronger effect = higher value; hit rate 0.16% among 86,000; AID 750, 2007; activation factor at 10 µM;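 active means activation factor of at least 2 for MT1-MMP transcription at 10 µM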
PLAP activator – PLAP enzyme activators, biochemical, luminescence, HTS | hit rate 1.2% among 96,000 | Alkaline phosphatase, placental type (Homo sapiens), P05187 | activation fold at 20 µM | purified PLAP enzyme, luminescent substrate read-out; stronger effect = higher value; in the data active means activation fold above about 2
LYP act – LYP phosphatase activators, primary screen, biochemical, DiFMUP fluorescence, 2 µM; hit rate 0.11% among 96,000; AID 697, 2007; activation, % at 2 µM; Tyrosine-protein phosphatase non-receptor type 22 (Homo sapiens), Q9Y2R2; recombinant LYP; 0 = plate median, 100 = signal doubled;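 active means activation at 2 µM above a set limit, the mean plus 5 SD, cut at about 37% in these data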
TNAP act DEA – human TNAP enzyme activators, primary screen, biochemical, luminescent, intermediate phosphate acceptor level; 64,000 tested, under 10 active; activation factor at 20 µM; purified TNAP, CDP-star luminescence, 100 mM DEA, 30 min; stronger effect = higher value; scale: 0 levamisole-inhibited, 1 vehicle-only enzyme;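 active means activation factor of at least 2 at 20 µM, relative to controls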
Numbers stand for hits; n = inactive; x = no result shown. Shown are actives, neighbours in structure and some others; about 1.6% of the full set was active somewhere.

SMILES	LYP inh 2	MT1-MMP txn act	PLAP activator	LYP act	TNAP act DEA
Cn1c(=O)c(C(=O)COC(=O)c2cc(C(F)(F)F)nc3c(C(F)(F)F)cccc23)c(N)n(Cc2ccccc2)c1=O	x	n	x	x	x
Cc1ccccc1NC(=S)NNC(=O)c1csc2c1CCC(C)C2 (stereo not drawn)	n	x	n	n	x
CCCC(=O)Nc1sc(C)c(-c2ccc(C(C)CC)cc2)c1C#N (stereo not drawn)	n	x	n	n	x
CC(C)CNC(=S)NNC(=O)c1ccc(OC(F)F)cc1	n	x	n	n	x
COC(=O)C1(CC(C)C)C=CC[N+]1(C)C (stereo not drawn)	x	n	x	x	x
Cc1ccc(NC(=S)NNC(=O)c2nn(C)c(C)c2Cl)cc1	n	x	2.3	n	x
CCn1c(SCC(=O)N(C(C)C)C(C)C)nnc1-c1cc2ccccc2cc1O	n	n	2	n	n
CCOC(=O)CCc1c(C)nc2cc(-c3ccc(Cl)cc3)[nH]n2c1=O	x	n	n	x	n
CCOC(=O)Cc1cn2c(=O)cc(CSCC(=O)Nc3ccc(C)c(C)c3)nc2s1	x	n	n	x	n
Clc1ccccc1CSc1nc2ccncc2[nH]1	n	x	2.7	n	x
Cc1nc2nc(NCc3cccs3)nn2c(C)c1Cl	n	n	n	n	x
CCN1CC(O)=C(c2nc3ccccc3s2)C1=N	n	n	2.1	n	x
O=C(Nc1nc2ccccc2[nH]1)C1CC(=O)N(c2ccc3c(c2)OCCO3)C1 (stereo not drawn)	n	n	2.9	n	n
COc1ccc(-c2n[nH]c(C(F)(F)F)c2-c2cc3ccccc3o2)c(O)c1	n	n	2	n	n
Cc1ccc(NC(=S)NNC(=O)c2ccccc2OC(F)F)cc1	n	x	n	n	x
Cc1cc(C)nc(Nc2n[nH]c(-c3ccc(N)cc3)n2)n1	n	n	2.4	n	x
CCn1c(CNC(=O)COc2ccc(C(C)C)cc2)nnc1SCC(=O)Nc1ccccc1F	n	x	2	n	x
CCOC(=O)c1[nH]nc(-c2cc(CC)c(O)cc2O)c1-c1cscn1	n	n	2.1	n	x
O=c1[nH]c2c(cc1CNCCN1CCOCC1)c(-c1cccc(F)c1)nn2-c1ccccc1	x	n	2	x	n
Fc1ccc2[nH]c3c(N4CCN(C5CCCCC5)CC4)ncnc3c2c1	x	n	2.3	x	n
CCCCCOc1ccc(CSc2ncn[nH]2)cc1	n	n	x	n	x
COc1ccc(-c2n[nH]c(C)c2-c2ccc(Cl)cc2)c(O)c1	n	n	n	n	x
O=C(CSc1ncn[nH]1)c1ccccc1	n	n	2.2	n	n
Cc1nc2ncnn2c(N2CCCC(C(=O)Nc3ccc4c(c3)CCC4)C2)c1C (stereo not drawn)	x	n	2.1	x	n
Cc1nnc2sc(-c3ccc(NC(=O)c4ccc(-c5ccc(Cl)cc5Cl)o4)cc3)nn12	32	n	x	n	n
SMILES	LYP inh 2	MT1-MMP txn act	PLAP activator	LYP act	TNAP act DEA
COC(=O)[C@@]1(Cc2ccc(OC)cc2)[C@H]2c3cc(C(=O)N4CCCC4)n(CCc4c[nH]c5cc(F)ccc45)c3C[C@H]2CN1C(=O)c1ccccc1	x	n	x	x	x
CCC/C=C(\CCC)C(NS(=O)(=O)c1ccc(Cl)cc1)c1ccc(C(=O)OC)cc1 (stereo not drawn)	x	n	x	x	x
Cc1ccccc1NC(=O)CN(c1ccc(F)cc1)S(C)(=O)=O	n	n	n	n	n
O=C(c1cccc2ccccc12)N1CCN(CC2CC=CCC2)CC1 (stereo not drawn)	n	n	n	n	n
COC(=O)[C@@]1(Cc2ccccc2)[C@H]2c3cc(C(=O)N(C)C)n(Cc4ccsc4Br)c3C[C@H]2CN1C(=O)c1ccccc1	x	n	x	x	x
CCNC(=S)NNC(=O)c1ccc(OC(F)F)cc1	n	x	2.3	n	x
COc1ccc2nc(SCC(=O)Nc3cc(C)on3)[nH]c2c1	n	n	2.2	n	x
CCC(OC(=O)CC1Sc2ccccc2NC1=O)C(=O)NCC1CCCO1 (stereo not drawn)	n	n	2	n	n
CS/C(N)=N/N=C/c1ccc([N+](=O)[O-])cc1	n	x	n	n	x
CCNC(=O)NC(=O)C(C)Sc1nc2ccccc2n1CC(C)C (stereo not drawn)	n	n	n	n	x
COc1ccc(-n2c(COc3cccc(C)c3)nnc2SCC(=O)NCc2ccco2)cc1	n	n	n	n	n
CC(C)c1ccc(NC(=O)N(CCc2nc3ccccc3[nH]2)C2CCCC2)cc1	n	n	n	n	x
CN1CCN(C(c2cccnc2)c2ccc3cccnc3c2O)CC1 (stereo not drawn)	n	n	2.5	n	n
Nc1c(C(=O)NCc2ccco2)c2nc3ccccc3nc2n1CCc1ccc(F)cc1	n	n	2	n	x
O=C(Cc1ccccc1)Nc1nc2ccccc2s1	n	2	x	n	x
c1n[nH]c(SCCCCSc2ncn[nH]2)n1	n	n	2.6	n	n
CC(C)CC(NS(=O)(=O)c1ccc2c(c1)oc(=O)n2C)C(=O)N1CC=C(c2ccccc2)CC1 (stereo not drawn)	n	n	2.5	n	n
CCC1=C2CC[C@H]3C(=O)N(CC)C(=O)[C@H]3[C@H]2[C@@]2(Cc3ccccc3)C(=O)N(CC3CC3)C(=O)N2C1=O	x	n	x	x	x
COC(=O)c1ccc(C(NC(=O)OCc2ccccc2)/C(F)=C/[C@@H](C)C(=O)N(C)Cc2cccnc2)cc1 (stereo partly drawn)	x	n	x	x	x
Cc1ccc(NC(=S)NNC(=O)c2c([N+](=O)[O-])c(C)nn2C)cc1	n	x	2.5	n	x
Cc1nn(CCC(=O)NNC(=S)Nc2ccc(Cl)cc2)c(C)c1[N+](=O)[O-]	n	n	x	n	x
COc1ccc2c(c1)[nH]c1c(N3CCN(Cc4ccc5c(c4)OCO5)CC3)ncnc12	n	n	n	n	n
CCc1ccccc1NC(=O)CSc1nnc([C@@H]2CCCN2C(=O)OC(C)(C)C)o1	n	n	2.1	n	n
CCC(C)C(NC(=O)C1CCC(C)CC1)C(=O)NCc1ccccn1 (stereo not drawn)	n	n	n	n	x
CCSc1nc2cc(C(=O)OC)ccc2c(=O)n1CC	n	n	x	n	x
SMILES	LYP inh 2	MT1-MMP txn act	PLAP activator	LYP act	TNAP act DEA
O=C(N/N=C/C=C/c1ccccc1)c1cc2c(ccc3ccccc32)o1	32	x	n	n	x
Cc1ccc2[nH]c3c(N4CCN(Cc5ccccc5)CC4)ncnc3c2c1	n	n	2	n	n
CN(C)c1ccc(/C=N/N=C2/NC(=O)/C(=C/c3ccc([N+](=O)[O-])cc3)S2)cc1	25	x	n	n	x
CC(=O)Cc1nsc(NC(=O)c2cn(-c3ccccc3)nc2-c2ccc(Br)cc2)n1	n	n	n	n	x
CC(=O)Nc1ccc(N2C(C(C)=O)=NN(c3ccc(Cl)cc3)C2c2sccc2C)cc1 (stereo not drawn)	n	n	x	n	x
O=C(OCC#CCSc1nnc(-c2cccc3ccccc23)o1)c1ccco1	n	n	n	n	x
O=C(CSc1ncn[nH]1)N(C1CCCCC1)C1CCCCC1	n	n	2	n	x
Cc1ccc(CNCc2cc3c(C(C)(C)C)nn(-c4ccccc4)c3[nH]c2=O)cc1	n	n	2.1	n	x

Source: PubChem
